High-throughput results from PubChem.
Only some compounds are listed: those with a hit (about 0.77% of all), similar ones and a draw of the others.
NS1 function inh: blocks influenza NS1 protein function; Potency, µM (highest dose often 46.1 µM); 270,000 compounds, 0.4% hits; AID 2326; calls by dose curve; further: actives are rising curves; nearly all actives have a fitted effect of over 50% in size
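Compounds were scored for reversing the slow growth caused by influenza A NS1 in S. cerevisiae, measured by optical density at 600 nm. Assay medium contained 2% galactose at pH 6.0; NS1-free yeast of the same strain were the positive control.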
LmPK inhibitor: inhibitors of Leishmania mexicana pyruvate kinase; purified LmPK, Kinase-Glo ATP luminescence, 1 h; Potency, µM (series often up to 57.5 µM), hits mostly inhibitors; 290,000 compounds, 0.37% hits
Target sequence (Q27686 whole entry, looked up): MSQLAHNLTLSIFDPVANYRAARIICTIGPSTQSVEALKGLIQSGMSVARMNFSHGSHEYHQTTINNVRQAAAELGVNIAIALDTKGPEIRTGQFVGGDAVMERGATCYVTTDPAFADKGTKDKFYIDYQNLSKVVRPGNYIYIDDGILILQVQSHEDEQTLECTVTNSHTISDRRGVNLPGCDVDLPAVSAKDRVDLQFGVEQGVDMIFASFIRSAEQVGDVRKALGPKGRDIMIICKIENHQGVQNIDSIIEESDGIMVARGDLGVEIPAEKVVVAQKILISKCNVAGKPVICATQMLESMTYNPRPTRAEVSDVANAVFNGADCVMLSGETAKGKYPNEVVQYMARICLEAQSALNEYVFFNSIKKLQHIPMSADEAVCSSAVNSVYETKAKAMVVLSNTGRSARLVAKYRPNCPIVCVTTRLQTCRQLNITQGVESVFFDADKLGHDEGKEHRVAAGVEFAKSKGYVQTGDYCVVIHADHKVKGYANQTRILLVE
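Purified LmPK (0.1 nM) with 0.5 mM PEP and 0.1 mM ADP in imidazole buffer pH 7.2 with MgCl2/KCl, 1 h at room temperature. ATP formed was read by luciferase luminescence and normalized to no-enzyme and uninhibited controls.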
Tb PYK inh: blocks Trypanosoma brucei pyruvate kinase; TbPYK enzyme, Kinase-Glo Plus ATP luminescence, 45 min; Potency, µM (doses to about 76.8 µM), hits mostly inhibitors; 410,000 compounds, 0.12% hits; AID 624173; further: nearly all actives have a fitted effect of over 50% in size
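TbPYK + substrate in 50 mM TEA pH 7.2, 100 mM KCl, 10 mM MgCl2, 0.05% BSA, 0.01% Tween-20; cpd pinned; ADP 130 uM final; 45 min RT; Kinase-Glo Plus 10 min; luminescence endpoint.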
RE007 growth inh: less growth of the S. pombe RE007 Vpr strain; S. pombe RE007 Vpr strain, BacTiter-Glo ATP luminescence, 24 h; Potency, µM (series often up to 92.2 µM), most hits filed as inhibitors; 360,000 compounds, 0.21% hits; AID 651644; active means well fitted falling curve with a large enough effect; inconclusive means small, poorly fitted or top-dose-only effect; inactive means no such curve, though single readings can be large or run the other way; further: nearly all actives have a fitted effect of over 50% in size
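Fission yeast strain RE007, carrying one chromosomally integrated HIV-1 vpr copy, was seeded at OD 0.01 in PMG+AL medium with 23 nL pinned compound. After 24 h at 30 °C and 99% humidity, viability was read by BacTiter-Glo luminescence.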
A number is an active result; - = inactive; ? = inconclusive; . = no result given; ! = a repeat was not active; [ ] = remark or other dose. Unless noted, the call rests on the fitted dose curve; in most records, active means well fitted curve in the direction sought with a large enough effect; inconclusive means small, poorly fitted or top-dose-only effect, or another doubt; inactive means no such curve, though single readings can be large; an effect the other way counts as inactive or inconclusive.

SMILES | NS1 function inh | LmPK inhibitor | Tb PYK inh | RE007 growth inh
Nc1cccnc1Sc1cccc(Cl)c1 | - | - | - | 18µM
CCCN(CCC)C1CC(=O)N(Cc2ccccc2)C1=O (stereo unspecified) | - | - | - | 14µM
O=C(NNC(=O)c1ccncc1)c1ccncc1 | - | - | - | -
Cc1ccc(-c2nc3cc(N)ccc3o2)cc1 | ? | ? | - | -
CC(c1ccccc1)n1c(-c2ccc(C(C)(C)C)cc2)n[nH]c1=S (stereo unspecified) | - | - | - | -
CCc1ccccc1N(C)C(=O)C1CCCN(c2ncnc3c2nc2n3CCCCC2)C1 (stereo unspecified) | . | . | - | .
CN1C(=O)C(Cl)(Cl)C(=O)c2ccccc21 | - | - | 14µM | -
Cc1ccn2cc(-c3cc4ccccc4oc3=O)nc2c1 | - | 14.1µM | - | -
O=C(NC1CCCCCC1)c1ccc([N+](=O)[O-])s1 | . | . | - | 44.7µM
c1ccc(B2OC[C@@H]3OB(c4ccccc4)O[C@H]([C@@H]4COB(c5ccccc5)O4)[C@@H]3O2)cc1 | - | . | . | .
O=C(CO)NCCCOc1cccc(CN2CCCCC2)c1 | . | . | - | .
Fc1ccccc1/C=C/c1ccc2ccccc2n1 | - | 13µM | ? | ?
C=CCn1c(-c2ccc(Cl)cc2)c[nH]c1=S | - | 7.94µM | ? | -
O=C(NCc1ccc(F)cc1)C(c1ccccc1)c1ccccc1 | - | - | - | -
CCCCCCCCCCCCCC[n+]1ccc(C)cc1 | . | . | - | .
CC(C)(Cl)[N+](=O)[O-] | . | . | - | -
CCCCn1nc(NC(=O)c2cccc(Cl)c2)c2cc3cccc(C)c3nc21 | . | . | - | .
Cc1ccc2nc(N(CCCN(C)C)C(=O)c3ccc4ncsc4c3)sc2c1 | - | - | 25.1µM | -
Cc1ccccc1NC(=O)CSc1nnc(-c2ccco2)c(-c2ccco2)n1 | ? | - | 20µM | -
O=C(N/N=C/c1c(O)n(-c2ccccc2Cl)c(=O)c2ccccc12)C1COc2ccccc2O1 (stereo unspecified) | 3.5µM | - | - | -
Cc1ccc(C)c(S(=O)(=O)Nc2cc(SCC(=O)O)c(O)c3ccccc23)c1 | - | 14µM | 16µM | -
C=CCn1c(=O)n(C2OC(CO)C(O)C2O)c2nc(N)[nH]c(=O)c21 (stereo unspecified) | . | . | - | .
O=[N+]([O-])c1ccc(Oc2ccc(N=C=S)cc2)cc1 | . | . | - | .
O=C(/C=C/c1ccc([N+](=O)[O-])cc1)c1cccnc1 | - | - | - | 16µM
CCOc1ccc(/C=C2\CCC(C3CCCC3)C2=O)cc1 (stereo unspecified) | - | - | - | -
SMILES | NS1 function inh | LmPK inhibitor | Tb PYK inh | RE007 growth inh
Cc1csc(=NC(=O)c2ccccc2)n1C | - | - | - | -
COc1cc(-c2n[nH]c(=S)n2-c2ccccc2C(F)(F)F)cc(OC)c1OC | - | 18µM | ? | -
CCOc1ccc(/C=C2\SC(=S)NC2=O)cc1OC | - | 14µM | - | -
CC(=O)N1CCCc2cc(S(=O)(=O)N3CCC(C(=O)Nc4cccc(Cl)c4C)CC3)ccc21 | . | . | - | .
Cc1ccc2nc(-c3cccc(N)c3)[nH]c2c1 | - | 16µM | - | ?
CC(=O)N(Cc1ccc(F)cc1)C1=C(NCc2ccccc2)C(=O)c2ccccc2C1=O | - | - | - | 7.08µM
COc1cccc(N=CC2=C(O)CC(C)(C)CC2=O)c1 | - | - | - | ?
Cc1ccc(NC(=O)c2cc(NC(=O)c3ccco3)ccc2N2CCOCC2)cc1 | -[9.22 µM] | - | - | -
Cc1cccc(N2CCN(C(=O)c3c4c(nc5ccccc35)C(=O)N(C3CCCCC3)C4)CC2)c1C | . | . | - | .
CCc1cc(-c2n[nH]c(=S)n2C(C)c2ccccc2)cs1 (stereo unspecified) | - | 14.1µM | - | -
O=C(Cn1sc2ccccc2c1=O)Nc1ccc(F)cc1 | . | . | ? | -
O=C(/C=C/c1ccccc1)Nc1cccnc1 | - | - | - | -
CCCCCCCCCCCCCCCC[n+]1ccccc1 | . | . | - | 15.8µM!
O=C1CC(SCc2nc3ccccc3[nH]2)C(=O)N1c1cccc(Cl)c1 (stereo unspecified) | - | - | - | 28µM
O=C(COC(=O)c1cccnc1Cl)c1ccc(OC(F)F)cc1 | . | 15.8µM | - | -
Cc1cccc(-n2ncc3c(N4CCOCC4)ncnc32)c1 | - | 25.1µM | - | -
C[C@@H]1CCCCO[C@H](CN(C)C(=O)Nc2cccc3ccccc23)[C@@H](C)CN([C@H](C)CO)C(=O)c2cc(N(C)C)ccc2O1 | . | . | 11.2µM | -
CCc1ccc(CN(Cc2cn[nH]c2-c2ccc(OC)cc2)C(=O)Nc2ccc(C)c(F)c2)cc1 | . | . | - | .
CC(=O)NC1=NC(=O)/C(=C/c2cn(C(C)=O)nc2-c2ccccc2)S1 | . | - | 7.1µM | -
O=C1/C(=C\c2cccnc2)CCc2ccccc21 | - | 16µM | - | ?
Cc1ccc(S(=O)(=O)c2ccc([N+](=O)[O-])o2)cc1 | . | . | - | 7.9µM
CCOc1ccc(C[C@H]2NC(=O)CCSSC[C@@H](C(=O)N3CCC[C@H]3C(=O)N[C@@H](CCCN)C(=O)NCC(N)=O)NC(=O)[C@H](CC(N)=O)NC(=O)[C@H]([C@@H](C)O)NC(=O)[C@H]([C@@H](C)CC)NC2=O)cc1 | . | . | - | .
CCC1(C)Cc2c(sc3nc(SCC(=O)O)[nH]c(=O)c23)CO1 (stereo unspecified) | - | 18µM | ? | -
O=C(Nc1cccc2c(=O)cc(-c3nn[nH]n3)oc12)c1ccc(OCCCCc2ccccc2)cc1 | . | . | - | .
O=S(=O)(NCCO)c1cc[c]([Sb])cc1 | - | . | . | .
SMILES | NS1 function inh | LmPK inhibitor | Tb PYK inh | RE007 growth inh
C=CC[C@@H](C(=O)O)c1ccccc1 | - | . | . | .
COc1cc2c(cc1OC)C1O[C@](c3ccsc3)(C2)OC2=C1C(=O)OC1(CCCCC1)C2 | - | -[11.5 µM] | . | .
COc1ccc(-c2nnc(SCC(=O)Nc3cccc(C(F)(F)F)c3)nc2-c2ccc(OC)cc2)cc1 | . | . | - | .
COc1c(O)cc2c(c1O)[C@@H]1O[C@@H](CO)[C@@H](O)[C@@H](O)[C@@H]1OC2=O | . | . | - | .
c1ccc(-c2cn3c4c(sc3n2)CCCC4)cc1 | - | 14µM | - | 25µM
Cc1ccc(NC(=O)c2ccccc2)s1 | - | ? | - | -
COC1=CC(=O)c2ccccc2C1=O | . | . | - | 22.4µM
Cc1nc(NC(=O)c2ccc(Br)o2)sc1C | - | 15.8µM | - | -
CC(NC(=O)c1ccc([N+](=O)[O-])o1)C12CC3CC(CC(C3)C1)C2 (stereo unspecified) | - | - | - | -
Cc1ccc(/C=C/C(=O)Nc2cccnc2)o1 | - | - | 28µM | -
